SMILES strings stand for the structures. Unmarked numbers belong to inactive results. Inconclusive results are not listed. Active and inactive are the calls of the source. Unless noted, calls follow the shape of the dose curve; as a rule, active = well fitted curve in the direction sought with a large enough effect; inconclusive = small, poorly fitted or top-dose-only effect, or another doubt; inactive = no such curve, though single readings can be large; an effect the other way counts as inactive or inconclusive. Where only a bound is given, the exact number is not on record here.

Test [1] deals with Cytochrome P450 3A4 (Homo sapiens) (UniProt P08684). In words: qHTS Assay for Inhibitors and Substrates of Cytochrome P450 3A4 (AID 884). Also: potency is read from the fitted curve at half-maximal effect; nearly all actives have a fitted effect of over 50% in size. Summed up: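 20 nM human CYP3A4 with 25 uM Luciferin-PPXE (at KM) in 200 mM KPO4, preincubated 10 min with compound; NADPH regeneration started a 60 min RT reaction. Luciferin detected by luminescence, normalized to 57 uM ketoconazole as full inhibition.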
Chain of Cytochrome P450 3A4 (Homo sapiens) (P08684 whole entry, looked up): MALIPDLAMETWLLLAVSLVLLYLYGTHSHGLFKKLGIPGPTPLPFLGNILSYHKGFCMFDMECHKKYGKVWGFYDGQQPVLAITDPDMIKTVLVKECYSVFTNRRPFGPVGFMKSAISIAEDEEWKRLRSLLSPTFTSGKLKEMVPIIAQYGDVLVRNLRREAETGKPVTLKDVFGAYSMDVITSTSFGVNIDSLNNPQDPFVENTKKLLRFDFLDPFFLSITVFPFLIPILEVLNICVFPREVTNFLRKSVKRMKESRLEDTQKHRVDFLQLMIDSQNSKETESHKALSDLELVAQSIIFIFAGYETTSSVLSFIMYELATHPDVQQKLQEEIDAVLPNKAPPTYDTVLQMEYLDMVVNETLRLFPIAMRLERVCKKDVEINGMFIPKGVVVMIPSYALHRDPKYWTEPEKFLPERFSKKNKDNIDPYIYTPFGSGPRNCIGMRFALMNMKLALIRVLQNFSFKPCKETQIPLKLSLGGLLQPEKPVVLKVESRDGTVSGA
A general note: qHTS replaces the single test concentration by a dilution series.

Test [2] shares this target. As to the kind of experiment: qHTS Assay for Activators of Cytochrome P450 3A4 (AID 885). Also: nearly all actives have a fitted effect of over 65% in size. Summed up: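 20nM CYP3A4 + 25uM Luciferin-PPXE (=KM), 200mM KPO4; cpd 10 min RT; NADPH regen, 60 min RT; stop w/ detection buffer, 20 min; luminescence. Normalized to 57 uM ketoconazole.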
Test [3] can be described thus: P-glycoprotein substrates identified in KB-3-1 adenocarcinoma cell line, qHTS therapeutic library screen (AID 1346986). Also: nearly all actives have a fitted effect of over 60% in size. Summed up: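 Resistance attributable to P-gp was assessed by comparing AC50 in KB-8-5-11 with parental KB-3-1 and by tariquidar reversal. Cells were exposed 72 h and viability read by CellTiter-Glo.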
The nature of test [4]: P-glycoprotein substrates identified in KB-8-5-11 adenocarcinoma cell line, qHTS therapeutic library screen (AID 1346987). Also: nearly all actives have a fitted effect of over 65% in size. Also: potency is read from the fitted curve at half-maximal effect. An outline of the steps:
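Steps: plate 500 KB-8-5-11 cells/well in DMEM + 10% FCS (colchicine removed); pin compounds in dose-response; incubate 72 h, 37 degree C, 5% CO2; add CellTiter-Glo, 5 min; read luminescence.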

Test [5] concerns Zika virus NS2B-NS3 protease. As to the kind of experiment: Primary screen GU AMC qHTS for Zika virus inhibitors (AID 1347154).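 Also: 0% = no-inhibitor control and -100% = no-enzyme control; nearly all actives have a fitted effect of over 70% in size.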 An outline of the steps:
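Unlinked Zika NS2B hydrophilic domain/NS3 protease domain noncovalent complex (25 nM final) in 10 mM Tris-HCl pH 8.0, 0.01% Tween 20, with AMC peptide substrate. Fluorescence (ex 340, em 450 nm) change over 15 min, room temperature; percent inhibition fitted to 4-parameter Hill equation.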

Test [6] in a line: Primary qHTS for small molecule stabilizers of the endoplasmic reticulum resident proteome: Secreted ER Calcium Modulated Protein (SERCaMP) assay (AID 1508630). Also: % is scaled to controls: 0 for no effect and ±100 for the full control effect. Summed up: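 GLuc-SERCaMP-expressing SH-SY5Y cells, pretreated 16 h with compound, are challenged with thapsigargin to empty ER calcium stores; after 4 h, coelenterazine is added directly to the medium and luminescence is imaged.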

Test [7] can be described thus: Primary qHTS for inhibitors of nuclear receptor binding SET domain protein 2 (NSD2) in an RCH-ACV wild type WT cells (2C) (AID 1645877). Also: % is scaled to controls: 0 for no effect and ±100 for the full control effect; nearly all actives have a fitted effect of over 70% in size.
The target in test [8] is Glutathione peroxidase 1 (Homo sapiens) (UniProt P07203). In words: Primary qHTS Assay for Inhibitors of Recombinant Selenoprotein Glutathione Peroxidase 1 (GPX1) (AID 1845191). Also: % is scaled to controls: 0 for no effect and ±100 for the full control effect; nearly all actives have a fitted effect of over 65% in size. Summed up: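 Recombinant GPX1 (10 nM final) was preincubated with compound for 30 min at room temperature, then reacted with 1 mM GSH, 0.5 mM CHP, 0.5 mM NADPH and 100 nM glutathione reductase; NADPH fluorescence (340/450 nm) was read at 0 and 15 min.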
Chain of Glutathione peroxidase 1 (Homo sapiens) (P07203 whole entry, looked up): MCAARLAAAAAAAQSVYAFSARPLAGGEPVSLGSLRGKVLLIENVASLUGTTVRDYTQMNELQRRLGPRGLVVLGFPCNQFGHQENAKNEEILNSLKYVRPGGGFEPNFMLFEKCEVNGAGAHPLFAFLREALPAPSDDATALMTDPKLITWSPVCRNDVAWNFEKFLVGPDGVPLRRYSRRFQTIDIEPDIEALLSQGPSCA

Test [9] addresses Calcium and integrin-binding protein 1 (Homo sapiens) (UniProt Q99828). In words: Primary qHTS for Identification of Calcium Integrin Binding Protein 1 (CIB1) Competitor (AID 1508620).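 Also: GST tagged CIB1 binding a fluorescein labelled alphaIIb integrin peptide tracer; top concentration of the series differs between compounds; % is scaled to controls: 0 for no effect and ±100 for the full control effect.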 Summed up:
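Fluorescence polarization competition: CIB1-GST (1 uM final) preincubated with compound 15 min at room temperature, then FITC-labeled alphaIIb peptide (100 nM final) added for another 15 min. Polarization read at Ex 480/Em 540.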

Another test deals with astro. In words: Drug repurposing screens with cells derived from glioblastoma tumor samples (AID 1345199). Also: nearly all actives have a fitted effect of over 40% in size. Also: potency is read from the fitted curve at half-maximal effect. Particulars: viability, ATP luminescence, 48 h; series mostly up to 45.9 µM. An outline of the steps:
(§1)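 Four patient lines of CD133+ GBM neurospheres were screened at several concentrations; hits were retested in those lines plus three slower-growing GBM lines, using 48-hour treatment and ATP-based viability.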

Test [10] can be described thus: Primary qHTS for inhibitors of nuclear receptor binding SET domain protein 2 (NSD2) in an isogenic RCH-ACV NSD2 p.E1099K mutant (9B) (AID 1645876). Also: nearly all actives have a fitted effect of over 70% in size.
Test [11] is described as follows: Drug repurposing screens with cells derived from glioblastoma tumor samples (AID 1345199). Also: nearly all actives have a fitted effect of over 40% in size. Also: potency is read from the fitted curve at half-maximal effect. Particulars: GBM patient neurospheres viability, ATP luminescence, 48 h. Summed up: as §1
The target in test [12] is Glucocorticoid receptor (Homo sapiens) (UniProt P04150). As to the kind of experiment: GR-GFP Redistribution (AID 450;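 active = compounds whose dose series gives a full or clear partial fitted curve of increased nuclear translocation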; also: potency is read from the fitted curve at half-maximal effect). Particulars: U2OS GR-GFP nuclear translocation, laser cytometry, 2 h.
Chain of Glucocorticoid receptor (Homo sapiens) (P04150 whole entry, looked up): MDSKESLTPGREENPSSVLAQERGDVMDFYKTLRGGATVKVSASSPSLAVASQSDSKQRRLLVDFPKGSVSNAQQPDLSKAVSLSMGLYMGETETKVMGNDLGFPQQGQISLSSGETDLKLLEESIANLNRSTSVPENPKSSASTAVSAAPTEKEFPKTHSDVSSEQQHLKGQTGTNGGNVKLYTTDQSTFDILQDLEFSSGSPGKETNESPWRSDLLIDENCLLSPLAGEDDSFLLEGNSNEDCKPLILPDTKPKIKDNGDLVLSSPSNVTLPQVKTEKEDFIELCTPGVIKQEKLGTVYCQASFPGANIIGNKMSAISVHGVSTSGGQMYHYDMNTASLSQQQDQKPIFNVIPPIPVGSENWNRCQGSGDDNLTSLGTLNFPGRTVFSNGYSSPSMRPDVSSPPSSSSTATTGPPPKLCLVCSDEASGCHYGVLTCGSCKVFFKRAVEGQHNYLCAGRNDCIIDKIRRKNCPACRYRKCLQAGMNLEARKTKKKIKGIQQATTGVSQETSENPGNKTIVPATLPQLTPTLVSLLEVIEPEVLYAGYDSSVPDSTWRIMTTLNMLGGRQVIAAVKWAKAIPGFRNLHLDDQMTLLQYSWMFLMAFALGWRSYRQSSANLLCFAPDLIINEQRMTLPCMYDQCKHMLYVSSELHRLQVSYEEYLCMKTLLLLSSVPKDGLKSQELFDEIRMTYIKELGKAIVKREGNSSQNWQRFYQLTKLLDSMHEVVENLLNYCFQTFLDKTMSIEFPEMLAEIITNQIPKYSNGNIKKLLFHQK
For test [13] the target is unchanged. In words: GR-EFC Redistribution (AID 451; calls by dose curve; also: potency is read from the fitted curve at half-maximal effect). The note with it: CHO-K1 GR-EFC translocation, beta-gal luminescence, 2 h. Summed up:
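CHO-K1 cells stably expressing nuclear-localized β-gal enzyme acceptor and GR fused C-terminally to the enzyme donor fragment; ligand-driven nuclear translocation restores β-gal by complementation. Compounds titrated up to 46 uM final, 2 h at 37 °C; luminescence read.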

The target of test [14] is Mitogen-activated protein kinase 10 (Mus musculus) (UniProt Q61831). In words: JNK3 AlphaScreen Assay (AID 530; active = well fitted curve in either direction with a large enough effect, not every such curve was filed as active;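 also: kinase came from lysate of stimulated human HepG2 cells; signal reports phosphorylation of biotinylated GST-cJun 1-79 at Ser73 with 10 µM ATP; % is scaled to controls: 0 for no effect and ±100 for the full control effect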). An outline of the steps: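 Inhibitors reduce antibody binding to phosphorylated biotin-cJun, lowering AlphaScreen luminescence. Lysates from HepG2 cells pre-activated by IL-1beta plus TNF-alpha supplied JNK3; compounds were titrated.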
Test [15] concerns the target Cytochrome P450 2C9 (Homo sapiens) (UniProt P11712). As to the kind of experiment: qHTS Assay for Inhibitors and Substrates of Cytochrome P450 2C9 (AID 883). Also: potency is read from the fitted curve at half-maximal effect; nearly all actives have a fitted effect of over 60% in size. An outline of the steps: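 A luminogenic readout tracked human CYP2C9 (10nM) converting deoxyluciferin (100uM, at KM) in 25mM KPO4 during 60 min at 37C with regenerated NADPH. Values normalized to 57uM sulphaphenazole as complete inhibition.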

Test [16] addresses Cytochrome P450 2C19 (Homo sapiens) (UniProt P33261). As to the kind of experiment: qHTS Assay for Inhibitors and Substrates of Cytochrome P450 2C19 (AID 899). Also: potency is read from the fitted curve at half-maximal effect; nearly all actives have a fitted effect of over 60% in size. Summed up:
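NADPH-dependent conversion of Luciferin-H EGE (10uM, at KM) by 5nM enzyme in 50mM KPO4, 60 min at 37C following 10 min compound preincubation. Stopped with luciferin detection buffer; luminescence read after 20 min.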

In test [17] the target is Ubiquitin carboxyl-terminal hydrolase 1 (Homo sapiens) (UniProt O94782). As to the kind of experiment: Inhibitors of USP1/UAF1: Pilot qHTS (AID 504865).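 Also: rhodamine fluorescence freed from ubiquitin-rhodamine substrate followed over time; top concentration of the series differs between compounds; % is scaled to controls: 0 for no effect and ±100 for the full control effect; nearly all actives have a fitted effect of over 35% in size.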 Summed up:
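Kinetic fluorescence assay: 1nM USP1/UAF1, 15 min compound preincubation, then 150nM Ub-Rho; 480/540 nm.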

The target in test [18] is DNA dC->dU-editing enzyme APOBEC-3G (Homo sapiens) (UniProt Q9HC16). In words: qHTS for inhibitors of Vif-A3G interactions: Validation (AID 588379). Also: 0% is about no effect. An outline of the steps: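 HeLa cells stably expressing Vif and A3G-eYFP, 700 cells/well, incubated overnight at 37 deg C, then exposed to compound overnight at 37 deg C. Inhibition of Vif-mediated degradation read as increased yellow fluorescence (Ex 488/Em 500-530) by laser-scanning cytometry.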
Chain of DNA dC->dU-editing enzyme APOBEC-3G (Homo sapiens) (Q9HC16 whole entry, looked up): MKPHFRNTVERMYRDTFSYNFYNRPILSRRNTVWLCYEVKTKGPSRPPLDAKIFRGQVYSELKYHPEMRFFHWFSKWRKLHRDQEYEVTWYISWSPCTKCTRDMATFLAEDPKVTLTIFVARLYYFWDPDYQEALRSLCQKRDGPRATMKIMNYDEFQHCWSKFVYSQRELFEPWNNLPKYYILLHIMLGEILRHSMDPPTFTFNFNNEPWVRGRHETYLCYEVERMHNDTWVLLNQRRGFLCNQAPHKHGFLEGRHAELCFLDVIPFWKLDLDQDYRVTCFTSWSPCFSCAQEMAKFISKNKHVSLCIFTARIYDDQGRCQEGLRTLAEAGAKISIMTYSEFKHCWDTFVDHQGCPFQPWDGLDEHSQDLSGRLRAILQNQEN

A short description of test [19]: NCATS anti-infectives library activity on HEK293 viability as a counter-qHTS vs the C. elegans viability qHTS (AID 1745854). Also: % is scaled to controls: 0 for no effect and ±100 for the full control effect. Summed up: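 Compounds were acoustically plated (several concentrations, 1:5, final up to 41.7 uM), then 1500 HEK293 cells added per well and incubated 24 hr at 37C, 5% CO2. CellTiter-Glo was added and luminescence read after 10 min.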
The nature of test [20]: NCATS anti-infectives library activity on the primary C. elegans qHTS viability assay (AID 1745855; calls by dose curve). An outline of the steps:
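Viability read-out is GFP fluorescence of PE254-GFP-FLuc C. elegans, measured by laser cytometry (488 nm) at day 0, 3 and 7. Ten L1 worms per well were incubated 7 days at 21 °C with compounds and bacterial capsules in S medium.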

Chain of Cytochrome P450 2C9 (Homo sapiens) (P11712 whole entry, looked up): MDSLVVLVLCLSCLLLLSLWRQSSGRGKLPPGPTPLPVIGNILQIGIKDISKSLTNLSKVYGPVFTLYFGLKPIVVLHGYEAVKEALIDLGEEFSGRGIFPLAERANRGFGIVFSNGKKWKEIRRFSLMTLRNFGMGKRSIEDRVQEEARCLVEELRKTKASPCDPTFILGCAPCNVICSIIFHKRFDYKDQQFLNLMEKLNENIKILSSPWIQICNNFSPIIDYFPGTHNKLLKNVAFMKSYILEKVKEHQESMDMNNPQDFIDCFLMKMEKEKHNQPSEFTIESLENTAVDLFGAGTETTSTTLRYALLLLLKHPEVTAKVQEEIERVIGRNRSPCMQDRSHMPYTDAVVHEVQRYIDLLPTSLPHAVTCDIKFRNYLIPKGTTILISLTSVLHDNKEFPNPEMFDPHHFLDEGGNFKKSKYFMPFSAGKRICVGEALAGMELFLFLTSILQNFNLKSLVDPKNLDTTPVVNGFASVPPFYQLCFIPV
Chain of Ubiquitin carboxyl-terminal hydrolase 1 (Homo sapiens) (O94782 whole entry, looked up): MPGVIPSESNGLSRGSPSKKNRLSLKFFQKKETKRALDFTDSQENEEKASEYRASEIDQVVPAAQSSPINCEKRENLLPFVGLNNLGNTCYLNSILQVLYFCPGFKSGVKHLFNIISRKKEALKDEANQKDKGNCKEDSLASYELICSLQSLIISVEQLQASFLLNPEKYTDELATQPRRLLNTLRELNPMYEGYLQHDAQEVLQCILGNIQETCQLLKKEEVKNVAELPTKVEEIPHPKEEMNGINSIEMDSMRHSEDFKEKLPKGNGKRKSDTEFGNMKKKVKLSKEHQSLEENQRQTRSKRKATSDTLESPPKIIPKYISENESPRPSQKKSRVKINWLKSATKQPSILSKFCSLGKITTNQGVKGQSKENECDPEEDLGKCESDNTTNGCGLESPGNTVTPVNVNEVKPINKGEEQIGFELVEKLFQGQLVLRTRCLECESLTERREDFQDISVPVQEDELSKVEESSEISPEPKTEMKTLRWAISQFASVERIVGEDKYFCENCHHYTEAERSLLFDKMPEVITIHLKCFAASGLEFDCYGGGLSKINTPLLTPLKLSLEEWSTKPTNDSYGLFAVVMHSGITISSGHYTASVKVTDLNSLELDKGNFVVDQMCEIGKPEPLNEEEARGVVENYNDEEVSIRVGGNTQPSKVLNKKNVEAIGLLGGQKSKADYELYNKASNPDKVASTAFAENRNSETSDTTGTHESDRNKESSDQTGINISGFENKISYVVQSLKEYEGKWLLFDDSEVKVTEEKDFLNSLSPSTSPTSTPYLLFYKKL
Chain of Cytochrome P450 2C19 (Homo sapiens) (P33261 whole entry, looked up): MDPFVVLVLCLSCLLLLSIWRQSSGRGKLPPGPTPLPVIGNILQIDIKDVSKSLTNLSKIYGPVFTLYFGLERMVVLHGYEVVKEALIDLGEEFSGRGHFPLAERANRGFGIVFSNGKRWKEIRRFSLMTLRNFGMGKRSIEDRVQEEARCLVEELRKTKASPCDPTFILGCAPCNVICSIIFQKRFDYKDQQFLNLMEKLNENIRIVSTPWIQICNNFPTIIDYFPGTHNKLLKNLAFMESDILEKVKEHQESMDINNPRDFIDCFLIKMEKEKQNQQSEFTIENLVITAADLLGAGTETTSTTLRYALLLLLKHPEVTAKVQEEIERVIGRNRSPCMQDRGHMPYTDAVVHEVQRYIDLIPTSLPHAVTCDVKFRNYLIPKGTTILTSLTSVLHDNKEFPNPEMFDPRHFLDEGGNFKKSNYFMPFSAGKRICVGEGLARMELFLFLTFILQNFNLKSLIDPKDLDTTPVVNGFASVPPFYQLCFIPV
Chain of Calcium and integrin-binding protein 1 (Homo sapiens) (Q99828 whole entry, looked up): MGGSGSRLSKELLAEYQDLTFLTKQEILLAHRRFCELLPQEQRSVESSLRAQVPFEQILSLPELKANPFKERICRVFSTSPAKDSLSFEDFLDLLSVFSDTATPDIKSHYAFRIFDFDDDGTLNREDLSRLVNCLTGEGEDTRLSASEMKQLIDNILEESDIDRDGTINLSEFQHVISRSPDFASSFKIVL

Take `C=CC(=O)c1ccc2ccccc2c1`: in [1], the Potency was 25.1 µM (active). Also, the Potency result in test [2], in test [3], in test [4], in test [5], in [6] and in [7] was “inactive” in each case. For the same compound, the Potency result in test [8] was “inactive”.
`CCN(CC)C(=O)c1cc(S(=O)(=O)Cc2ccccc2)c(N2CCC(c3ccccc3)CC2)cc1N(CC)CCN(C)C`: the Potency is 16.4 µM (active) in test [4] and 12.6 µM (active) in the test with astro. For the same compound, the outcome in test [9] was inactive.
For `NC(=O)c1sc(-c2ccsc2)cc1N`, the Potency result in [3], in test [4], in test [5], in [10], in [7] and in test [8] was “inactive” each time.
Take `C[N+]1(C)CCN(CC(O)(c2ccccc2)C2CCCCC2)CC1` (configuration not stated): the Potency entry (in test [8]; in the test on astro) was “inactive” each time. The activity, negative = cell killing in test [11] (at 45.9 µM (top of the series), tumour line B) was 4.18%; in test [11] (at 45.9 µM (top of the series), tumour line D), -11.4%; in test [11] (at 46.1 µM (top of the series), tumour line C) it was 3.68%.
Take `Cc1nc2c(O)cccc2c(=O)[nH]1`: the Potency is over 46 µM in test [12], over 46 µM in test [13], 3.98 µM (active) in [15] and 398 nM (active) in [16]. In addition, the Potency entry in test [14], in test [17], in test [18], in test [3], in test [4] and in test [5] was “inactive” throughout. Besides, the Potency entry in test [6], in test [10], in test [7] and in test [20] was “inactive” in each case. The result in test [19] was inactive.

Source of the values: PubChem BioAssay (NCATS).
